HIV Env fusion – blocks HIV Env-driven cell-cell fusion. hit rate 1.1% among 360,000. inhibition, % at 12.3 µM. AID 651610. HeLa-JRFL Env/CEM21 cell fusion, luciferase;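 active = mean replicate inhibition score of at least 50 and every replicate individually at or above 50; inconclusive = only one of the two criteria met; inactive = mean below 50 and not all replicates reaching 50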
PAX8 inh HTS – lowers PAX8-driven luciferase in RMG-I cells; RMG-I TPO-luciferase reporter, SteadyGlo, 24 h; inhibition, % at 12.6 µM; hit rate 1.2% among 360,000;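 active = mean replicate inhibition at least 60% with every replicate also reaching 60%; inconclusive = only one of the two criteria is met; inactive = mean below 60% and not all replicates reaching 60%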;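 also: luciferase light reporting Pax8 driven TPO promoter activity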
EWS-Fli block – blocks EWS/Fli oncoprotein-driven transcription; AID 651661; inhibition, % at 12.6 µM; A673 NR0B1-luciferase reporter, viability-normalised; hit rate 0.67% among 350,000;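 active = mean inhibition of at least 50% after viability correction, with every replicate also passing that limit; inconclusive = mean reaches 50% but only one of two replicates passes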;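 also: firefly luciferase signal divided by Alamar Blue viability fluorescence both relative to DMSO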
F508del corr – CFTR F508del correction in bronchial cells. activity (quench increase), % at 7.58 µM. AID 720511. hit rate 0.36% among 350,000. CFBE cells, YFP halide quenching; stimulated with forskolin plus potentiator P3; % fluorescence drop versus neutral controls;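 active = mean added fluorescence quench of at least 8% versus neutral control, with both replicates also reaching 8%; inconclusive = only one of the mean or replicate conditions met; inactive = mean below 8% and not both replicates reaching 8%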;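 also: cells transiently co-express mutant CFTR-F508del with the halide-sensitive YFP; corrector assay measuring rescue of mutant channel to the surface after 24 h compound exposure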
GAA850 FXN act – frataxin GAA850 promoter activation | activation, % at 6 µM | hit rate 0.56% among 360,000 | HEK293 lucGAA850 FXN promoter luciferase reporter, 24 h; percent of 10 µM SAHA response | AID 540364;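 active = activation above the average of all compounds screened plus 3 SD, cutoff fixed separately per campaign, cut at about 7.5% in these data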
GAA30 counter – counter-screen for GAA850 frataxin promoter activators: GAA30 promoter activation | shares compounds with GAA850 FXN act | HEK293 lucGAA30 FXN promoter luciferase, 24 h; DMSO = 0%, 5 µM ipriflavone = 100% | activation, % at 6 µM | hit rate 66% among 1,900;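 active = mean activation above the mean of solvent-only control wells plus 3 SD, cut at about 22% in these data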;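 also: counterscreen of GAA850 promoter hits where activity marks nonselective or luminescence artifacts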
FXN GAA850 conf – GAA850 FXN promoter activation confirmation. shares compounds with GAA850 FXN act. HEK293 lucGAA850 FXN promoter luciferase reporter, 24 h; 100% = activation by SAHA. activation, % at 6 µM. hit rate 86% among 1,900;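 active = mean activation above a set limit taken from the primary screen, cut at about 8% in these data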
Of the large screens only hits and unclear results are named; the others gave an inactive call (follow-up assays come after a bar, where shown). Only some compounds are listed: those with a hit (about 2.5% of all), similar ones and a draw of the others.

CC(=O)N1CCC(=NNC(=O)c2cccs2)CC1	GAA850 FXN act 8.7 (no result: HIV Env fusion, PAX8 inh HTS, EWS-Fli block, F508del corr) | GAA30 counter inactive | FXN GAA850 conf inactive
CC(=O)Nc1ccc(/C=N/N2CCCCC2)cc1	GAA850 FXN act 7.6 | GAA30 counter 86.5 | FXN GAA850 conf 29.3
COc1cccc(-c2ccc(SCc3ccccn3)nn2)c1	GAA850 FXN act 8.7 | GAA30 counter 110 | FXN GAA850 conf 36
C/C(=N\NC(=O)c1cccs1)c1ccc2c(c1)OCO2	GAA850 FXN act 7.6 | GAA30 counter 77.3 | FXN GAA850 conf 24.9
C=CCC[C@H](Cc1ccc(F)cc1)C(=O)OC[C@@H](Cc1c[nH]c2ccccc12)NC(=O)[C@H](CC=C)CC(=O)NCCO	none
CC1CCN(c2nnc(NC(=O)Cn3c(=O)oc4ccccc43)s2)CC1	GAA850 FXN act 15.3 | GAA30 counter inactive | FXN GAA850 conf inactive
CCOP(=O)(Nc1cccc2oc(=O)c3ccccc3c12)OCC	GAA850 FXN act 7.8 | GAA30 counter 25 | FXN GAA850 conf 18
CC1(C)CC(=O)C=C(c2cccc3c2oc2ccccc23)C1	HIV Env fusion 72, GAA850 FXN act 9.6 | GAA30 counter 61 | FXN GAA850 conf 26
COC(=O)c1c(NC(=O)CN2CCC3(O)CCCCC3C2c2cc(OC)ccc2OC)sc(C)c1C (centres undefined)	HIV Env fusion 91, GAA850 FXN act 12 (no result: EWS-Fli block, F508del corr) | GAA30 counter inactive | FXN GAA850 conf 9.9
CSc1ccc(/C=N/n2c(C3CCCCC3)n[nH]c2=S)cc1	none
COc1ccccc1CNc1nc(NCc2ccccc2OC)c2sccc2n1	none
COc1ccc(C(=O)NCCN(C)C)c2nc3ccccc3cc12	F508del corr 14.7, GAA850 FXN act 10.2 | GAA30 counter inactive | FXN GAA850 conf 70.6
C=CC(=O)Oc1ccc(N2Cc3ccccc3C2=O)cc1	GAA850 FXN act 8.0 (no result: HIV Env fusion, PAX8 inh HTS, EWS-Fli block, F508del corr) | GAA30 counter 32 | FXN GAA850 conf inactive
COc1ccc(/C=C2\OC(=O)c3c(OC)cccc32)cc1OC	GAA850 FXN act 11 (no result: HIV Env fusion, PAX8 inh HTS, EWS-Fli block, F508del corr) | GAA30 counter 111 | FXN GAA850 conf 45
O=[N+]([O-])c1ccccc1Nc1nc(-c2cccnc2)cs1	GAA850 FXN act 9.1 | GAA30 counter 87 | FXN GAA850 conf 26
COc1ccc(C2=C(N)c3ccccc3C2=O)cc1	GAA850 FXN act 7.7 (no result: PAX8 inh HTS, EWS-Fli block, F508del corr) | GAA30 counter 102 | FXN GAA850 conf 33
COc1ccccc1C#Cc1ccc([C@H]2[C@@H](C#N)N(C(=O)C3CCC3)[C@@H]2CO)cc1	none (no result: GAA850 FXN act)
O=C(C[C@H]1C=C[C@H](NC(=O)C2CCOCC2)[C@H](CO)O1)NCC1CC1	none (no result: GAA850 FXN act)
NNc1nc2c(-c3ccc(Cl)cc3)nnn2c2ccccc12	GAA850 FXN act 8.2 | GAA30 counter 128.8 | FXN GAA850 conf 37.5
Cn1c(=O)oc2cc(S(=O)(=O)N3CCC(C(=O)NCc4ccc(F)cc4)CC3)ccc21	GAA850 FXN act 11.4 | GAA30 counter inactive | FXN GAA850 conf inactive
C/C=C/c1ccc([C@H]2[C@@H](CO)N(C(=O)NCCC)[C@H]2CNC(=O)C2CC2)cc1	none (no result: HIV Env fusion, GAA850 FXN act)
CCCC#Cc1ccc2c(c1)O[C@H](CN(C)C(=O)NC(C)C)[C@H](C)CN([C@@H](C)CO)S2(=O)=O	none (no result: PAX8 inh HTS, GAA850 FXN act)
CC(=NNC(=O)c1cccs1)c1ccc2c(c1)OCCO2	none (no result: HIV Env fusion)
CC1CC(C)CN(CCCNC(=O)c2cc3c(=O)[nH]c4ccccc4c3n2C)C1 (centres undefined)	none
O=C(C[C@H]1CC[C@H]2[C@@H](COC[C@@H](O)CN2Cc2cc(F)ccc2F)O1)NCc1ccccc1	none (no result: HIV Env fusion, GAA850 FXN act)
O=C(N/N=C/c1ccccn1)c1cc(-c2ccccc2)nc2ccccc12	GAA850 FXN act 7.7 | GAA30 counter inactive | FXN GAA850 conf inactive
COc1cc(/C=N/NC(=O)c2sc(N)c(C#N)c2C)ccc1O	GAA850 FXN act 11 (no result: HIV Env fusion, PAX8 inh HTS, EWS-Fli block, F508del corr) | GAA30 counter inactive | FXN GAA850 conf 44
C=CCn1c(C)cc(C(=O)CN2NS(=O)(=O)c3ccccc3C2=O)c1C	GAA850 FXN act 7.7 | GAA30 counter inactive | FXN GAA850 conf 32
NC[C@H](Cc1ccccc1)NCCCCC1CCCCC1	none
COc1cccc(/C=C/C=O)c1	none (no result: GAA850 FXN act)
COc1cccc(/C=C/c2ccc3cccc(O)c3n2)c1	GAA850 FXN act 8.7 | GAA30 counter inactive | FXN GAA850 conf 29
CCCCC(=O)NC(=S)Nc1cccc(Cl)c1N1CCCCC1	GAA850 FXN act 10 (no result: F508del corr) | GAA30 counter inactive | FXN GAA850 conf 9.6
COc1ccc(S(=O)(=O)Nc2cccc3c2O[C@@H](CN(C)Cc2ccc(C(=O)Nc4ccccc4N)cc2)[C@@H](C)CN([C@H](C)CO)C3=O)cc1	none (no result: HIV Env fusion, GAA850 FXN act)
CCOc1ccc(-c2nc(CCl)cs2)cc1	GAA850 FXN act 7.6 | GAA30 counter 114 | FXN GAA850 conf 37
O=C(NC[C@H]1[C@H](c2ccccc2)[C@H](CO)N1Cc1cccnc1)c1ccccn1	none (no result: HIV Env fusion, GAA850 FXN act)
O=C(C[C@@H]1CC[C@H]2[C@@H](COC[C@@H](O)CN2Cc2ccc(Oc3ccccc3)cc2)O1)N1CCOCC1	none (no result: HIV Env fusion, GAA850 FXN act)
CC1CCN(S(=O)(=O)c2ccc3c(c2)CC(C)N3C(=O)C2CCC2)CC1 (centres undefined)	none
COc1cc(/C=C/c2ccc3cccc(O)c3n2)cc(Cl)c1OC	GAA850 FXN act 13 | GAA30 counter inactive | FXN GAA850 conf inactive
Cc1ccc(C(=O)NCCc2csc(-c3cccnc3)n2)cc1	GAA850 FXN act 20 | GAA30 counter 76 | FXN GAA850 conf 27
C=CC[C@@H](CC(=O)N(CCO)Cc1ccccc1)C(=O)N[C@H](COC(=O)[C@@H](CC=C)CC(=O)OC(C)(C)C)Cc1c[nH]c2ccccc12	none
CCOC(=O)c1ccccc1NC(=O)Nc1ccc(OC)c(OC)c1	GAA850 FXN act 9.6 (no result: PAX8 inh HTS, EWS-Fli block, F508del corr) | GAA30 counter inactive | FXN GAA850 conf 10
COc1ccccc1CNC(=O)C[C@@H]1CC[C@@H]2[C@@H](COc3ccc(NS(=O)(=O)c4ccc(C)cc4)cc3C(=O)N2C)O1	none (no result: GAA850 FXN act)
CCOC(=O)[C@]12CCCC=C1N(Cc1ccccc1)C(=O)[C@H](CC(=O)NCc1cccc(C(F)(F)F)c1)C2	HIV Env fusion inconclusive (no result: GAA850 FXN act)
Cc1cc(C(=O)Nc2ccc3c(c2)C(=O)N(C)[C@@H]2CC[C@@H](CC(=O)NCc4ccc(-c5ccccc5)cc4)O[C@@H]2CO3)no1	none (no result: F508del corr, GAA850 FXN act)
CCN(CC)C(=S)SSC(=S)N(CC)CC	F508del corr 14, GAA850 FXN act 20 (no result: HIV Env fusion) | GAA30 counter inactive | FXN GAA850 conf inactive
COc1ccccc1NC(=O)N[C@H]1C=C[C@H](CC(=O)N[C@H](C)c2ccccc2)O[C@@H]1CO	none (no result: GAA850 FXN act)
c1ccc2c(-c3nc(-c4ccncc4)no3)cccc2c1	GAA850 FXN act 10 (no result: PAX8 inh HTS, EWS-Fli block, F508del corr) | GAA30 counter 101 | FXN GAA850 conf 32
COc1ccc2c3c(n(C)c2c1)[C@H](CO)N(C(=O)Cc1ccccn1)CC31CN(C)C1	none (no result: HIV Env fusion, GAA850 FXN act)
Cn1c(=O)oc2cc(S(=O)(=O)N3CCc4ccccc43)ccc21	none

Source: PubChem BioAssay
